Reference: PubChem BioAssay (Tox21)
Results filed as inconclusive are left out. Calls of active or inactive are those of the source. The call rests on the fitted dose curve; in most records, active means well fitted curve in the direction sought with a large enough effect in the repeat runs; inconclusive means weak or mixed curves; inactive means no such curve, though single readings can be large; an effect the other way counts as inactive or inconclusive. Non-standard residues stand in square brackets, D forms with d. Residues, ends and D or L forms follow the SMILES beside them. *: point of attachment. Sta = CC(C)C[C@H](N)[C@@H](O)CC(=O)O; Isovaleryl = CC(C)CC(=O)*

Tests used:
[1] = qHTS RealTime-Glo MT Cell Viability Assay in HepG2 cells - 24 hour (AID 1224867); further: nearly all actives have a fitted effect of over 50% in size
Procedure, shortened: (§1)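 Real-time, nonlytic viability: 600 HepG2 cells/well mixed with NanoLuc enzyme plus prosubstrate; 5 h settle, compound (DMSO) added by pintool; luminescence monitored over 40 h at 37 C.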

[2] = qHTS RealTime-Glo MT Cell Viability Assay in HEK293 cells - 32 hour (AID 1224868); further: top concentration of the series differs between compounds; nearly all actives have a fitted effect of over 50% in size
Procedure, shortened: (§2)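 Cells + reagent dispensed (600 cells/well, HEK293) → 5 h at 37 C/5% CO2 → 23 nL compound in DMSO pinned → 40 h at 37 C → luminescence read at 0, 8, 16, 24, 32, 40 h.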

[3] = A CellTox Green Cytotoxicity Assay to monitor cytotoxicity in HEK293 cells - 0 hour (AID 1224869); further: nearly all actives have a fitted effect of over 50% in size
Procedure, shortened: (§3)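 Cytotoxicity was tracked continuously in HEK293 cells by a DNA-binding dye excluded from viable cells. Compounds were transferred in DMSO 5 h after seeding; fluorescence was recorded at intervals up to 40 h.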

[4] = qHTS RealTime-Glo MT Cell Viability Assay in HepG2 cells - 40 hour (AID 1224870); further: nearly all actives have a fitted effect of over 50% in size
Procedure, shortened: (§4)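 Real-time viability: cells seeded at 600 per well together with NanoLuc and cell-permeant prosubstrate, compounds added after 5 h incubation. Luminescence tracked at 0, 8, 16, 24, 32 and 40 h of exposure.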

[5] = A CellTox Green Cytotoxicity Assay to monitor cytotoxicity in HEK293 cells - 40 hour (AID 1224871); further: nearly all actives have a fitted effect of over 45% in size
Procedure, shortened: as §3

[6] = qHTS RealTime-Glo MT Cell Viability Assay in HEK293 cells - 16 hour (AID 1224872)
Procedure, shortened: as §2

[7] = qHTS RealTime-Glo MT Cell Viability Assay in HepG2 cells - 8 hour (AID 1224873); further: nearly all actives have a fitted effect of over 55% in size
Procedure, shortened: as §4

[8] = qHTS RealTime-Glo MT Cell Viability Assay in HEK293 cells - 40 hour (AID 1224874); conditions: RealTime-Glo luminescence, stronger effect = lower value; further: nearly all actives have a fitted effect of over 50% in size
Procedure, shortened: (§5)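 Nonlytic bioluminescent viability monitoring. HEK293 at 600 cells/well with reagent; 5 h settle; compound transfer by pintool; plates held at 37 C and read at set time points.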

[9] = A CellTox Green Cytotoxicity Assay to monitor cytotoxicity in HEK293 cells - 24 hour (AID 1224875); further: series mostly up to about 77 µM; nearly all actives have a fitted effect of over 45% in size
Procedure, shortened: as §3

[10] = A CellTox Green Cytotoxicity Assay to monitor cytotoxicity in HepG2 cells - 16 hour (AID 1224876); further: nearly all actives have a fitted effect of over 45% in size
Procedure, shortened: (§6)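 Real-time, homogeneous cytotoxicity readout: dead-cell DNA staining by CellTox Green in HepG2 monolayers, fluorescence measured at timed intervals up to 40 h of continuous compound exposure.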

[11] = qHTS RealTime-Glo MT Cell Viability Assay in HepG2 cells - 32 hour (AID 1224877); further: nearly all actives have a fitted effect of over 55% in size
Procedure, shortened: as §1

[12] = A CellTox Green Cytotoxicity Assay to monitor cytotoxicity in HepG2 cells - 40 hour (AID 1224879); further: nearly all actives have a fitted effect of over 40% in size
Procedure, shortened: as §6

[13] = qHTS RealTime-Glo MT Cell Viability Assay in HEK293 cells - 0 hour (AID 1224880); further: top concentration of the series differs between compounds; nearly all actives have a fitted effect of over 45% in size
Procedure, shortened: as §5

[14] = A CellTox Green Cytotoxicity Assay to monitor cytotoxicity in HEK293 cells - 32 hour (AID 1224881); further: nearly all actives have a fitted effect of over 40% in size
Procedure, shortened: as §3

[15] = A CellTox Green Cytotoxicity Assay to monitor cytotoxicity in HepG2 cells - 0 hour (AID 1224882); further: nearly all actives have a fitted effect of over 35% in size
Procedure, shortened: as §6

[16] = A CellTox Green Cytotoxicity Assay to monitor cytotoxicity in HepG2 cells - 32 hour (AID 1224883); further: nearly all actives have a fitted effect of over 50% in size
Procedure, shortened: as §6

[17] = A CellTox Green Cytotoxicity Assay to monitor cytotoxicity in HEK293 cells - 8 hour (AID 1224884); further: nearly all actives have a fitted effect of over 35% in size
Procedure, shortened: as §3

[18] = qHTS RealTime-Glo MT Cell Viability Assay in HepG2 cells - 16 hour (AID 1224885); further: nearly all actives have a fitted effect of over 50% in size
Procedure, shortened: as §1

[19] = qHTS RealTime-Glo MT Cell Viability Assay in HEK293 cells - 24 hour (AID 1224886)
Procedure, shortened: as §2

[20] = A CellTox Green Cytotoxicity Assay to monitor cytotoxicity in HepG2 cells - 24 hour (AID 1224878); further: nearly all actives have a fitted effect of over 45% in size
Procedure, shortened: as §6
On the % scale 0 is the no-effect control and ±100 the full control effect.

CC(=O)SC[C@@H](C)C(=O)N1CCC[C@H]1C(=O)N[C@@H](Cc1ccccc1)C(=O)O
inactive: outcome [1] | outcome [2] | outcome [3] | outcome [4] | Potency [5] | outcome [6] | outcome [7] | max response [8] 3.03% | Potency [9] | Potency [10] | outcome [11] | Potency [12] | Potency [13] | Potency [14] | Potency [15] | Potency [16] | Potency [17] | outcome [18] | outcome [19]

CCOc1ccccc1OCCN[C@H](C)Cc1ccc(OC)c(S(N)(=O)=O)c1
inactive: outcome [1] | outcome [2] | outcome [3] | outcome [4] | Potency [5] | outcome [6] | outcome [7] | max response [8] -2.4% | Potency [9] | Potency [10] | outcome [11] | Potency [20] | Potency [12] | Potency [13] | Potency [14] | Potency [16] | Potency [17] | outcome [18] | outcome [19]

CSC(=O)c1cccc2nnsc12
inactive: outcome [1] | outcome [2] | outcome [3] | outcome [4] | Potency [5] | outcome [6] | outcome [7] | max response [8] -1.81% | Potency [9] | Potency [10] | outcome [11] | Potency [20] | Potency [12] | Potency [14] | Potency [15] | Potency [16] | Potency [17] | outcome [18] | outcome [19]

CC(C)CC(=O)N[C@H](C(=O)N[C@H](C(=O)N[C@@H](CC(C)C)[C@@H](O)CC(=O)N[C@@H](C)C(=O)N[C@@H](CC(C)C)[C@@H](O)CC(=O)O)C(C)C)C(C)C (Isovaleryl-VV[Sta]A[Sta]-OH)
inactive: outcome [1] | outcome [2] | outcome [3] | outcome [4] | Potency [5] | outcome [6] | outcome [7] | max response [8] 14.7% | Potency [9] | Potency [10] | outcome [11] | Potency [20] | Potency [12] | Potency [14] | Potency [15] | Potency [16] | Potency [17] | outcome [18] | outcome [19]

C=C(C)C(=O)OCCOC1CC2CC1C1C=CCC21 (stereo unspecified)
inactive: outcome [1] | outcome [2] | outcome [3] | outcome [4] | Potency [5] | outcome [6] | outcome [7] | max response [8] 0.272% | Potency [9] | Potency [10] | outcome [11] | Potency [12] | Potency [14] | Potency [15] | Potency [16] | outcome [18] | outcome [19]

COc1ccc2cc(CCC(C)=O)ccc2c1
inactive: outcome [1] | outcome [2] | outcome [3] | outcome [4] | Potency [5] | outcome [6] | outcome [7] | max response [8] -11.3% | Potency [9] | outcome [11] | Potency [20] | Potency [12] | Potency [13] | Potency [14] | Potency [15] | Potency [16] | Potency [17] | outcome [19]

CCCCCCCCS(=O)(=O)O
inactive: outcome [1] | outcome [2] | outcome [3] | outcome [4] | Potency [5] | outcome [6] | outcome [7] | max response [8] -0.584% | Potency [9] | outcome [11] | Potency [20] | Potency [12] | Potency [13] | Potency [14] | Potency [15] | Potency [16] | Potency [17] | outcome [18]

CC(O)C(CO)C(C)O (stereo unspecified)
inactive: outcome [1] | outcome [2] | outcome [3] | outcome [4] | Potency [5] | outcome [6] | outcome [7] | max response [8] -0.0675% | Potency [9] | Potency [10] | outcome [11] | Potency [12] | Potency [13] | Potency [14] | Potency [15] | Potency [17] | outcome [19]

CCCC(=O)CC
inactive: outcome [1] | outcome [2] | outcome [3] | outcome [4] | Potency [5] | outcome [6] | outcome [7] | max response [8] 11.6% | Potency [9] | Potency [10] | Potency [12] | Potency [13] | Potency [14] | Potency [15] | Potency [16] | Potency [17] | outcome [18] | outcome [19]

O=Cc1ccc(C(=O)O)cc1
inactive: outcome [1] | outcome [2] | outcome [3] | outcome [4] | Potency [5] | outcome [6] | outcome [7] | max response [8] 0.978% | Potency [9] | outcome [11] | Potency [20] | Potency [12] | Potency [13] | Potency [14] | Potency [15] | Potency [16] | outcome [18]

O=S(=O)(O)c1cc(I)c(O)c2ncccc12
inactive: outcome [1] | outcome [2] | outcome [3] | outcome [4] | Potency [5] | outcome [6] | outcome [7] | max response [8] 5.82% | Potency [9] | Potency [10] | Potency [20] | Potency [12] | Potency [13] | Potency [14] | Potency [15] | Potency [16] | Potency [17] | outcome [18] | outcome [19]

CCN(CC)CC
inactive: outcome [1] | outcome [2] | outcome [3] | outcome [4] | Potency [5] | outcome [6] | outcome [7] | max response [8] -12.9% | Potency [9] | Potency [10] | outcome [11] | Potency [12] | Potency [14] | Potency [15] | Potency [17] | outcome [18] | outcome [19]

CC(C)(C)OC(=O)c1ccccc1C(=O)O
inactive: outcome [1] | outcome [2] | outcome [3] | outcome [4] | Potency [5] | outcome [6] | outcome [7] | max response [8] 0.795% | Potency [9] | Potency [10] | Potency [20] | Potency [12] | Potency [14] | Potency [16] | Potency [17] | outcome [18]

Clc1cc(Cl)c(Cl)c(Cl)c1Cl
inactive: outcome [1] | outcome [2] | outcome [3] | outcome [4] | Potency [5] | outcome [6] | outcome [7] | max response [8] -0.18% | Potency [9] | Potency [10] | Potency [20] | Potency [12] | Potency [13] | Potency [14] | Potency [15] | Potency [17] | outcome [18] | outcome [19]
